Experimental data taken from PubChem BioAssay (Tox21).
Records with an inconclusive call do not appear. Where a call stands in place of a potency, no number is given. Activity calls are given as the source filed them. Calls follow the shape of the dose curve; as a rule, active = well fitted curve in the direction sought with a large enough effect in the repeat runs; inconclusive = weak or mixed curves; inactive = no such curve, though single readings can be large; an effect the other way counts as inactive or inconclusive.

Tests used:
[1] = A CellTox Green Cytotoxicity Assay to monitor cytotoxicity in HEK293 cells - 24 hour (AID 1224875); also: nearly all actives have a fitted effect of over 45% in size; also: potency is read from the fitted curve at half-maximal effect
How it was run: (§1)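 Fluorescence from a DNA-binding dye excluded by viable cells was measured repeatedly in the same HEK293 wells (600 cells/well) during continuous compound exposure at 37 C. Each assay gives one read point: 0, 8, 16, 24, 32 or 40 h.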

[2] = A CellTox Green Cytotoxicity Assay to monitor cytotoxicity in HepG2 cells - 16 hour (AID 1224876); also: nearly all actives have a fitted effect of over 45% in size
How it was run: (§2)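 Real-time cytotoxicity: fluorescence of a cell-impermeant cyanine dye binding DNA of dead HepG2 cells, measured repeatedly (0–40 h) during compound exposure at 37 C. Cells seeded 600/well with reagent, dosed after 5 h.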

[3] = qHTS RealTime-Glo MT Cell Viability Assay in HepG2 cells - 32 hour (AID 1224877); also: nearly all actives have a fitted effect of over 55% in size
How it was run: (§3)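 HepG2 suspension premixed with RealTime-Glo reagents is plated at 600 cells per well and left 5 h at 37 C/5% CO2. Compounds in DMSO then go in, and bioluminescence reflecting viable cell number is recorded over 40 h.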

[4] = A CellTox Green Cytotoxicity Assay to monitor cytotoxicity in HepG2 cells - 24 hour (AID 1224878); also: nearly all actives have a fitted effect of over 45% in size
How it was run: as §2

[5] = A CellTox Green Cytotoxicity Assay to monitor cytotoxicity in HepG2 cells - 40 hour (AID 1224879); also: nearly all actives have a fitted effect of over 40% in size; also: potency is read from the fitted curve at half-maximal effect
How it was run: as §2

[6] = qHTS RealTime-Glo MT Cell Viability Assay in HEK293 cells - 0 hour (AID 1224880); also: top concentration of the series differs between compounds; nearly all actives have a fitted effect of over 45% in size
How it was run: (§4)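 Luminescence, which tracks viable cell number through reduction of the prosubstrate to a NanoLuc substrate, was read over continuous 37 C culture. Cells (600/well) were premixed with reagent and rested 5 h before 23 nL of compound in DMSO was pinned.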

[7] = A CellTox Green Cytotoxicity Assay to monitor cytotoxicity in HEK293 cells - 32 hour (AID 1224881); also: nearly all actives have a fitted effect of over 40% in size; also: potency is read from the fitted curve at half-maximal effect
How it was run: as §1

[8] = A CellTox Green Cytotoxicity Assay to monitor cytotoxicity in HepG2 cells - 0 hour (AID 1224882); also: nearly all actives have a fitted effect of over 35% in size
How it was run: as §2

[9] = A CellTox Green Cytotoxicity Assay to monitor cytotoxicity in HepG2 cells - 32 hour (AID 1224883); also: nearly all actives have a fitted effect of over 50% in size
How it was run: as §2

[10] = A CellTox Green Cytotoxicity Assay to monitor cytotoxicity in HEK293 cells - 8 hour (AID 1224884); also: nearly all actives have a fitted effect of over 35% in size
How it was run: as §1

[11] = qHTS RealTime-Glo MT Cell Viability Assay in HepG2 cells - 16 hour (AID 1224885); also: nearly all actives have a fitted effect of over 50% in size
How it was run: as §3

[12] = qHTS RealTime-Glo MT Cell Viability Assay in HEK293 cells - 8 hour (AID 1224887); also: nearly all actives have a fitted effect of over 50% in size; also: potency is read from the fitted curve at half-maximal effect
How it was run: as §4

[13] = A CellTox Green Cytotoxicity Assay to monitor cytotoxicity in HEK293 cells - 16 hour (AID 1224888); also: nearly all actives have a fitted effect of over 35% in size
How it was run: as §1

[14] = qHTS RealTime-Glo MT Cell Viability Assay in HepG2 cells - 0 hour (AID 1224889); also: nearly all actives have a fitted effect of over 50% in size
How it was run: as §3

[15] = A CellTox Green Cytotoxicity Assay to monitor cytotoxicity in HepG2 cells - 8 hour (AID 1224890); also: nearly all actives have a fitted effect of over 45% in size
How it was run: as §2

[16] = qHTS assay to identify small molecule antagonists of the estrogen receptor alpha (ER-alpha) signaling pathway using the BG1 cell line in the presence of 0.1 nM 17-beta-estradiol - cell viability counter screen (AID 1259241); also: nearly all actives have a fitted effect of over 40% in size
How it was run: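 In this screen, hormone-deprived VM7Luc4E2 cells were seeded at 4,000 per well, dosed with compound and 0.1 nM estradiol final, and incubated 22 hr at 37C and 5% CO2; fluorogenic live-cell protease signal reported viability.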

[17] = qHTS assay to identify small molecule antagonists of the androgen receptor (AR) signaling pathway using the MDA cell line in the presence of 0.5 nM R1881 - cell viability counter screen (AID 1259242); also: nearly all actives have a fitted effect of over 45% in size
How it was run: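 Live-cell protease activity was measured by CellTiter-Fluor fluorescence after 30 min. Before that, MDA-kb2 MMTV-luciferase cells had 16 hr at 37C without CO2, exposed to test compounds and 0.5 nM R1881 final.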

[18] = target: Androgen receptor (Homo sapiens) (UniProt P10275); assay: qHTS assay to identify small molecule antagonists of the androgen receptor (AR) signaling pathway using the MDA cell line in the presence of 0.5 nM R1881 (AID 1259243); also: nearly all actives have a fitted effect of over 50% in size; also: potency is read from the fitted curve at half-maximal effect
Sequence of Androgen receptor (Homo sapiens) (P10275 whole entry, looked up): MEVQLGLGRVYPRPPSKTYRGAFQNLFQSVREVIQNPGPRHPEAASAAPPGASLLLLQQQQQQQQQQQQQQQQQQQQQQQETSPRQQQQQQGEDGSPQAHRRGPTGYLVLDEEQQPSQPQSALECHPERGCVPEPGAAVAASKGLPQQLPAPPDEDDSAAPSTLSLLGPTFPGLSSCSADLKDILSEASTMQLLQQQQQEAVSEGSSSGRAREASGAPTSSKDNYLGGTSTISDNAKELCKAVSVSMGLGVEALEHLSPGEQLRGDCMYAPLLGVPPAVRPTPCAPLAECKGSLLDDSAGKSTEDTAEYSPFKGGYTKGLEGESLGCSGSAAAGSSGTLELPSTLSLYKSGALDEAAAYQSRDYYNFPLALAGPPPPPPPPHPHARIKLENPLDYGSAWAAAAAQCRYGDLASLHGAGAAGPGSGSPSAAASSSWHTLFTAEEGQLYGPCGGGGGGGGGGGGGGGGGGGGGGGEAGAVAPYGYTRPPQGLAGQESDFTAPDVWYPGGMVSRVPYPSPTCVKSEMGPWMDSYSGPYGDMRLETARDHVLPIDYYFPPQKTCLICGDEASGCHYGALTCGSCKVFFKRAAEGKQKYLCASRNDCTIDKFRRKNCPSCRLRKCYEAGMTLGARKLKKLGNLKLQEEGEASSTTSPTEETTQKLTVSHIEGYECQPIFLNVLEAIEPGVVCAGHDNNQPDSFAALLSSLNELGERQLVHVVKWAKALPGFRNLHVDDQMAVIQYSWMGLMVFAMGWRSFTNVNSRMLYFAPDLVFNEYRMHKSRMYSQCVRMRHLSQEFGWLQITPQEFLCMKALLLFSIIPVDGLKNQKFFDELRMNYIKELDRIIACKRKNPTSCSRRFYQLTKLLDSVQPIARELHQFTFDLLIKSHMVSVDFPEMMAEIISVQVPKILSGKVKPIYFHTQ
How it was run: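 Luminescent reporter readout (ONE-Glo, 30 min, room temperature) after 16 hr co-treatment of MDA-kb2 cells with test compounds and 0.5 nM R1881 final, at 37C without CO2. The MMTV-driven luciferase responds to both AR and GR.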

[19] = qHTS RealTime-Glo MT Cell Viability Assay in HEK293 cells - 24 hour (AID 1224886)
How it was run: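 Reads taken at 0, 8, 16, 24, 32 and 40 h from the same wells. HEK293 cells (600/well) carried RealTime-Glo reagents from seeding, with compound added after a 5 h settle at 37 C.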

Row | SMILES | Potency [1] | Potency [2] | Potency [3] | Potency [4] | Potency [5] | Potency [6] | Potency [7] | Potency [8] | Potency [9] | Potency [10] | Potency [11] | Potency [12] | Potency [13] | Potency [14] | Potency [15] | Potency [16] | Potency [17] | Potency [18] | Potency [19]
1 | C=C1CC[C@H]2O[C@]2(C)CC[C@@H]2[C@@H]1CC2(C)C | inactive | inactive | inactive | inactive | inactive | inactive | inactive | inactive | inactive | inactive | inactive | 49 µM (active) | inactive | inactive | inactive | inactive | inactive | inactive | 
2 | CCCOC(=O)c1ccc(O)cc1 | inactive | inactive | inactive | inactive |  | inactive | inactive | inactive | inactive | inactive | inactive |  | inactive | inactive |  | inactive | inactive |  | 21.9 µM (active)
3 | C1=CCCC1 |  |  | inactive | inactive | inactive |  |  | inactive | inactive |  | inactive |  |  | inactive | inactive | inactive | inactive | inactive | 
4 | CCOC(=O)C1=NN(c2ccc(Cl)cc2Cl)C(C)(C(=O)OCC)C1 (centres undefined) | inactive | inactive | inactive | inactive | inactive | inactive | inactive | inactive |  | inactive | inactive |  | inactive | inactive |  | inactive | inactive | 30.6 µM (active) | 
5 | CC(C)c1ccc2sc3ccccc3c(=O)c2c1 | inactive |  | inactive | inactive | 19.5 µM (active) | inactive | inactive | inactive |  | inactive | inactive |  | inactive | inactive | inactive | inactive | inactive |  | 
6 | O=C1Cc2ccccc2C1 |  |  |  |  |  | inactive |  |  |  |  |  |  |  |  |  |  |  |  | 
7 | CCNc1nc(NC(C)(C)C)nc(OC)n1 | inactive |  | inactive | inactive | inactive | inactive | inactive | inactive | inactive | inactive | inactive | inactive | inactive | inactive | inactive | inactive | inactive |  | 
8 | CC(C)(C)c1ccc(OC2CCCCC2O)cc1 (centres undefined) | 54.9 µM (active) |  | inactive |  |  | inactive | 49 µM (active) | inactive |  |  | inactive |  |  | inactive | inactive | inactive | inactive | 61.1 µM (active) | 54.9 µM (active)
9 | CCCCCCCC1CCC(=O)O1 (centres undefined) |  |  |  |  |  | inactive |  |  |  |  |  |  |  |  |  |  |  |  | 
10 | CS(=O)(=O)c1ccc([C@@H](CC2CCCC2)C(=O)Nc2cnccn2)cc1Cl |  |  |  |  |  | inactive |  |  |  |  |  |  |  |  |  |  |  |  | 
11 | C=CC(=O)OCC(Br)CBr (centres undefined) | inactive | inactive | inactive | inactive | inactive |  |  | inactive | inactive | inactive | inactive | inactive | inactive | inactive | inactive | inactive | inactive | inactive | 
12 | O=C1OC(O)C(C(Cl)Cl)=C1Cl (centres undefined) | inactive | inactive |  |  | 35.7 µM (active) | inactive | inactive | inactive |  | inactive |  | inactive | inactive | inactive |  | inactive | inactive |  | 
13 | Nc1cccnc1N | inactive | inactive | inactive | inactive | inactive | inactive | inactive | inactive | inactive | inactive | inactive | inactive | inactive | inactive |  |  | inactive |  | 
14 | O=C1CCC(=O)N1 | inactive | inactive | inactive | inactive | inactive |  | inactive | inactive | inactive | inactive | inactive |  | inactive | inactive | inactive | inactive | inactive | inactive | 
15 | C1CCSC1 | inactive | inactive | inactive | inactive | inactive | inactive | inactive | inactive | inactive | inactive | inactive |  | inactive | inactive | inactive | inactive | inactive |  | 
